BioA inh = M. tuberculosis BioA enzyme inhibitors, primary screen, biochemical, plate reader, single point, HTS; 7,8-diaminopelargonic acid synthase BioA (Mycobacterium tuberculosis); 360,000 tested, 0.096% active; purified M. tuberculosis BioA enzyme; inhibition, % at 9.99 µM; AID 602481, 2012; in the data active = inhibition above about 40%; inconclusive = no clear call, values can overlap the other calls
3CLpro inhibitor = SARS-CoV 3CLpro protease inhibitors, primary screen, biochemical, quenched FRET. Replicase polyprotein 1ab (Severe acute respiratory syndrome coronavirus), P0C6X7. recombinant SARS-CoV 3CLpro, quenched FRET peptide cleavage. inhibition, % at 6 µM. 290,000 tested, 0.14% active. AID 1706, 2009; in the data active = inhibition above about 12%
FadD28 FP inh = inhibitors of FadD28 bisubstrate probe binding, primary screen, biochemical, fluorescence polarization, single point. inhibition, % at 12.5 µM. 360,000 tested, 0.22% active. AID 588549, 2011; in the data active = inhibition above about 8.5%, passing the limit was not always enough; inconclusive = no clear call, values can overlap the other calls
VHR inh abs = VHR1 phosphatase inhibitors, primary screen, biochemical, absorbance, uHTS. Dual specificity protein phosphatase 3 (Homo sapiens), P51452. recombinant VHR phosphatase, pNPP absorbance. inhibition, % at 13.3 µM. 290,000 tested, 0.52% active; in the data active = inhibition above about 50%
Target sequence (P51452 whole entry, looked up): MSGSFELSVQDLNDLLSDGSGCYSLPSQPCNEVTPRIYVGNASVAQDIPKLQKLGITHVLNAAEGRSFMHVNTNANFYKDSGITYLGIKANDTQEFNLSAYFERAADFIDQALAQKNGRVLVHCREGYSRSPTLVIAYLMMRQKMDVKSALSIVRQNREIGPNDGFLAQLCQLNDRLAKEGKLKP
Mtb hypoxia rep = PubChem AID 1159583; M. tuberculosis hypoxia-regulated fluorescent reporter, fluorescence; fluorescence inhibition, % (concentration not given with the values); 300,000 tested, 0.1% active; in the data active = fluorescence inhibition mostly above about 23%, no sharp cut-off; inactive = mostly below about 17%
Numbers without * were called inactive. Shown are actives, neighbours in structure and some others; about 0.7% of the full set was active somewhere.

`O=C1/C(=C/c2ccccc2)SC(=S)N1CCCC(=O)N1CCCCC1CCO` (centres undefined) gave 3CLpro inhibitor 2, FadD28 FP inh 1, VHR inh abs 51* and Mtb hypoxia rep 8.
`CCOC(=O)N1CCN(S(=O)(=O)c2ccc(NC(C)=O)cc2)CC1` gave BioA inh 3, 3CLpro inhibitor 0, FadD28 FP inh -4, VHR inh abs 52* and Mtb hypoxia rep 15.
For COc1ccc(CCN(C)Cc2c(O)ccc3ccccc23)cc1OC the results were BioA inh -1, 3CLpro inhibitor 2, FadD28 FP inh 0, VHR inh abs 58* and Mtb hypoxia rep 0.
Screening Cn1cnc(S(=O)(=O)N2CCN(c3cccc(C(F)(F)F)c3)CC2)c1 returned BioA inh 1, 3CLpro inhibitor 0, FadD28 FP inh -3, VHR inh abs 50* and Mtb hypoxia rep 2.
Screening CC(CC(=O)Nc1cccnc1)=NNC(=O)c1ccc([N+](=O)[O-])c(Cl)c1 returned Mtb hypoxia rep -4.
Screening CCCCNC(=S)N(C)N=Cc1ccc(OCc2ccc(C(=O)OC)cc2)c(OC)c1 returned Mtb hypoxia rep 5.
For Cc1cc(C)c(OCCNCc2ccccc2)c(C)c1 the results were BioA inh 0, 3CLpro inhibitor -1, FadD28 FP inh 0, VHR inh abs 18 and Mtb hypoxia rep 10.
Screening Cn1cc(/C=C/c2cc[n+](C)cc2)c2cc(Cl)ccc21 returned BioA inh -147, 3CLpro inhibitor -12, FadD28 FP inh -3, VHR inh abs 24 and Mtb hypoxia rep 35*.
`Cc1ccc(-n2c(SCC(=O)Nc3cccc(S(=O)(=O)NC4=NCCCCC4)c3)nc3ccccc3c2=O)cc1C` gave BioA inh -3, 3CLpro inhibitor -1, FadD28 FP inh 1, VHR inh abs 60* and Mtb hypoxia rep 10.
`CCc1c(O)nc(SCC(=O)Nc2nc3ccccc3s2)n(-c2ccccc2)c1=O` gave BioA inh 0, 3CLpro inhibitor 3, FadD28 FP inh 14*, VHR inh abs -1 and Mtb hypoxia rep 25.
Screening Cc1ccc(CN2CCN(N=Cc3cccc([N+](=O)[O-])c3)CC2)cc1 returned Mtb hypoxia rep 5.
CCOc1ccc(S(=O)(=O)N2CCN(c3ccccn3)CC2)cc1 was read as BioA inh 3, 3CLpro inhibitor -3, FadD28 FP inh 1, VHR inh abs 56* and Mtb hypoxia rep 2.
For CN1c2ccccc2Sc2cc(N)ccc21 the results were BioA inh -2, 3CLpro inhibitor 4, FadD28 FP inh -1 and VHR inh abs 55*.
For CCc1nc(N2CCN(C(C)=O)CC2)c2c3c(sc2n1)CC(C(C)(C)C)CC3 (centres undefined) the results were BioA inh 0, 3CLpro inhibitor 0, FadD28 FP inh -1, VHR inh abs 4 and Mtb hypoxia rep 4.
Screening COC(=O)c1sc(NC(=S)NNC(=O)c2c(Br)c(C)nn2C)c(C(=O)OC)c1C returned BioA inh 3, 3CLpro inhibitor 2, FadD28 FP inh 20*, VHR inh abs 40 and Mtb hypoxia rep 11.
Screening Cn1c(=O)[nH]c(=O)c2c1nc(N)n2Cc1ccccc1 returned BioA inh 0, 3CLpro inhibitor -2, VHR inh abs 52* and Mtb hypoxia rep 3.
For COc1ccc(N(CC(=O)Nc2cccc(F)c2)S(=O)(=O)c2c(C)[nH]c(=O)[nH]c2=O)cc1 the results were BioA inh -3, 3CLpro inhibitor -1, FadD28 FP inh 0, VHR inh abs 56* and Mtb hypoxia rep 9.
`COc1cc(C=NNc2cc(C)nc(NS(=O)(=O)c3ccc(C)cc3)n2)ccc1O` gave Mtb hypoxia rep 3.
Screening C#CCOCCOCCOCCNc1nc(N2CCN(C(=O)Cn3cc(CCCN=C(N)N)nn3)CC2)nc(N2CCN(C(=O)C(CCCCN)n3cc(CCC(=O)O)nn3)CC2)n1 (centres undefined) returned Mtb hypoxia rep 15.
CCOc1ccc(C2=Nn3c(nnc3-c3cccnc3)SC2)cc1 was read as BioA inh 0, 3CLpro inhibitor 3, FadD28 FP inh -2, VHR inh abs 57* and Mtb hypoxia rep 4.
O=C(c1cnc2c(c1)COc1ccc(Cl)cc1-2)c1ccccc1O was read as BioA inh -1, 3CLpro inhibitor -1, FadD28 FP inh -1 and VHR inh abs 50*.
For Cc1cccc(C)c1NC(=S)NC(C)CCc1ccccc1 (centres undefined) the results were BioA inh 2, 3CLpro inhibitor 0, FadD28 FP inh -3, VHR inh abs 60* and Mtb hypoxia rep -8.
For O=C(CSc1nnc(-c2ccco2)o1)NCCc1ccccc1 the results were BioA inh 1, FadD28 FP inh -1 and Mtb hypoxia rep 38*.
COC(=O)C1C(=O)C=C(Nc2ccc(F)cc2F)CC1c1ccc(OC)cc1 (centres undefined) was read as BioA inh 19, 3CLpro inhibitor 3, FadD28 FP inh -1, VHR inh abs 21 and Mtb hypoxia rep 3.
O=C(Nc1cccc(Cl)c1)NC1CCCCC1 was read as 3CLpro inhibitor 5, FadD28 FP inh 2, VHR inh abs 27 and Mtb hypoxia rep 5.
Cc1ccc(S(=O)(=O)Oc2cccc(/C=N/n3cnnc3)c2)cc1 was read as 3CLpro inhibitor 0, FadD28 FP inh -5 and VHR inh abs 5.
For COc1ccc2c(c1)CC/C(=C\Nc1ccc3c(c1)OCO3)C2=O the results were BioA inh 3, 3CLpro inhibitor -2, FadD28 FP inh 1, VHR inh abs -2 and Mtb hypoxia rep 1.
`OCCC1CC(O)C(O)[C@@]2(Cc3ccccc3O2)O1` (some centres undefined) gave Mtb hypoxia rep 18.
Screening C=CCN1C(=O)/C(=C2/Sc3ccccc3N2CCCS(=O)(=O)O)SC1=S returned BioA inh 0, 3CLpro inhibitor 1, FadD28 FP inh 6 and VHR inh abs 50*.
Screening O=C(CSc1n[nH]c(-c2cccs2)n1)N1CCCc2ccccc21 returned 3CLpro inhibitor 3, FadD28 FP inh -1, VHR inh abs 9 and Mtb hypoxia rep 2.
Screening CCOc1ccc(C=NNc2nncc(-c3ccccc3)n2)cc1OC returned Mtb hypoxia rep 0.

From PubChem
